“And” between values parts separate entries of the source, which are not always exact repeats. Identical values can stand only once. Compounds without any hit were thinned out: in the full panel of roughly 83,000, 20% have a hit.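 Values shown are percent growth following 48 h exposure of cells in 96-well plates to a single concentration of compound; below 10 was considered active.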 The source made the active and inactive calls.
System: MDA-MB-468 breast
Assay: NCI-60 one-dose screen, 48 h (100 = growth as untreated, 0 = no growth, -100 = all killed)
Settings: 10 µM unless noted

In the case of `CCOC(=O)c1cnc2ccccc2c1Cl`, the growth is reported as 97.4% (inactive).

In the case of `CC(C)C(C#N)(C(C)C)C(C)C`, the growth is reported as 109% (inactive).

With `Nc1ncnc2c1ncn2C1OC(COP(=O)(O)O)C(O)C1O` (stereo not given) the growth was 102% (inactive).

For `COc1ccc(C(C)=O)cc1N1C(=O)C2C(C1=O)C1(c3ccccc3)C(=O)C2(c2ccccc2)C(c2ccc(C)cc2)=C1c1ccc(C)cc1` (stereo not given), the growth was 13.9% (inactive).

With `CCNCc1ccc(O)c2ncccc12` the growth was 54.6% (inactive).

In the case of `Cc1nc2sc(C(=O)Nc3cccc(Br)c3C)c(N)c2cc1C(O)c1ccccc1` (stereo not given), the growth is reported as 17.9% (inactive).

`O=C(NCCNc1nccc(-c2c(-c3cccc(O)c3)nc3sccn23)n1)c1ccc(N2CCOCC2)c(C(F)(F)F)c1` was tested, and the growth was 50.2% (inactive).

In the case of `C#C[C@]1(O)CC[C@H]2[C@@H]3CC=C4c5sc(Nc6cccc(Cl)n6)nc5CC[C@]4(C)[C@H]3CC[C@@]21C`, the growth is reported as 23.3% (inactive).

With `N=C(N)Sc1cccc[n+]1[O-]` the growth was 62.4% (inactive).

In the case of `COc1cccc2cc(N(C)c3nc(C)nc4c3CCC4)ccc12`, the growth is reported as 18% (inactive).

In the case of `CCN(CCCOc1ccc2c(Nc3cc(CC(=O)Nc4cccc(F)c4)[nH]n3)ncnc2c1)CCOP(=O)(O)O`, the growth is reported as 67.6% (inactive).

For `Cc1cc(Cl)c2c(Cl)ccc(Cl)c2n1`, the growth was 105% (inactive).

`CCCCCCCCCCCCSC(=N)N` was tested, and the growth was -58.5% (active).

`Clc1nnc2c3ccccc3ccn12` was tested, and the growth was 101% (inactive).

In the case of `Cc1ccc(O)c(Cc2ccccc2)c1`, the growth is reported as 101% (inactive).

With `CC1=C(O)C(=O)C(c2c(C)cc(C)c(Br)c2C)=C(O)C1=O` the growth was 85.8% (inactive).

For `COc1cc(-c2nn(-c3cccc(NC(=O)NCCNC(=O)c4cccc(C(F)(F)F)c4)c3)cc2-c2ccncc2)ccc1Cl`, the growth was 7.11% (active).

For `Cc1cc(Nc2c3ccccc3nc3ccccc23)ccc1NS(C)(=O)=O`, the growth was 23.6% (inactive).

For `O=[N+]([O-])c1ccccc1NC1c2ccccc2Oc2ccccc21`, the growth was 30.6% (inactive).

In the case of `CCC(=O)OCc1ccc(OC)cc1`, the growth is reported as 87.3% (inactive).

In the case of `Cc1c2cc[nH]c(=O)c2c(C)c2c1[nH]c1cc(OCCN3CCN(C)CC3)ccc12`, the growth is reported as -12.4% (active).

With `C=C(C[C@](O)(C(=O)/C=C/c1ccc(Cl)cc1)C(=O)OC)c1ccccc1` the growth was 69.5% (inactive).

For `C=C(C)[C@@H]1CC[C@]2(C(=O)OC)CC[C@]3(C)[C@H](CC[C@@H]4[C@@]5(C)CC/C(=N\OCCC(=NCCC#N)NOCCC#N)C(C)(C)[C@@H]5CC[C@]43C)[C@@H]12`, the growth was 4.41% [100 µM] (active).

`Nc1ncnc2c1nc(N)n2C1OC(CO)C(O)C1O` (stereo not given) was tested, and the growth was -73.6% (active).

For `COc1cc(/C=C\c2cc(/C=C\c3ccc(O)c(OC)c3)n(C(=O)CNc3ccc(Cl)cc3)n2)ccc1O`, the growth was 1.63% (active).

For `Cn1nc(Nc2ccccc2)c(C(=O)NN)c1N`, the growth was 100% (inactive).

For `O=C(O)C1C2CC3C(OC(=O)C31)C2Br` (stereo not given), the growth was 93.2% (inactive) and 72.3% (inactive).

`CCN(CC)C(=O)CC1=C(C)/C(=C/c2[nH]c(-c3ccc[nH]3)cc2OC)N=C1C` was tested, and the growth was 29.9% (inactive).

In the case of `O=C(CCc1nnc2sc(-c3ccccc3)nn12)c1nc2ccccc2[nH]1`, the growth is reported as 87.3% (inactive).

For `COCCOc1ccc(-c2nc3ccc(-c4nc5ccc(N6CCN(C)CC6)cc5[nH]4)cc3[nH]2)cc1`, the growth was -22.5% (active).

In the case of `COc1cc(CCN=Cc2ccccc2O)c([N+](=O)[O-])cc1OC`, the growth is reported as 113% (inactive).

With `COc1cc2c(cc1NC(=O)C(F)(F)F)-c1ccc(NC(=O)C(F)(F)F)cc1C2` the growth was 58% (inactive).

With `COc1cccc(/C=C2\C=C(c3ccccc3)N(Cc3ccccc3)C2=O)c1` the growth was 45.3% (inactive).

In the case of `Cc1cc(C)c(O)c(CNCCCNCc2cc(C)cc(C)c2O)c1`, the growth is reported as 7.95% (active).

With `N#CC1=C(N)Oc2c(sc3c(Br)cccc23)C1c1ccc(Cl)cc1` (stereo not given) the growth was 1.22% (active).
